In PubChem BioAssay (NCI):
About 79,000 compounds went through this panel and 15% of them were active in at least one assay; those are over-represented in the sample as a whole. Calls of active or inactive are those of the source. No stated cut-off is given here; in the data, active means growth inhibition above about 70%; inactive means the rest.

Columns and labels:
[1] = NCI Yeast Anticancer Drug Screen. Data for the rad52 strain (AID 147);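 further: 0% = growth of vehicle-treated control cultures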; settings: S. cerevisiae rad52 mutant growth inhibition, active compounds read high
Outline: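 Inhibition of yeast growth, referenced to vehicle controls, was the measured output for a strain with defective DNA damage repair.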

[2] = NCI Yeast Anticancer Drug Screen. Data for the wt1 strain (AID 149);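 further: 0% = growth of vehicle-treated wt1 cultures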; settings: S. cerevisiae wt1 strain (SPY 50644) growth inhibition, active compounds read high
Outline: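 Growth inhibition read against vehicle controls after compound exposure of the wt1 yeast strain.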

[3] = NCI Yeast Anticancer Drug Screen. Data for the rad50EPP+ strain (AID 151);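 further: 0% = growth of vehicle-treated control cultures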; settings: S. cerevisiae rad50 mutant strain, active compounds read high
Outline: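 Genetically defined yeast (rad50EPP+, DNA damage repair alteration) is grown with compound, and inhibition of growth is expressed relative to vehicle-treated controls.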

[4] = NCI Yeast Anticancer Drug Screen. Data for the mgt1 strain (AID 153); settings: S. cerevisiae mgt1 mutant growth inhibition, active compounds read high
Outline: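 In the mgt1 strain, test compounds were added and growth inhibition was determined relative to vehicle-treated controls.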

[5] = NCI Yeast Anticancer Drug Screen. Data for the rad50 strain (AID 155);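 further: 0% = growth of vehicle-only cultures of the same strain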; settings: S. cerevisiae rad50 strain growth inhibition, active compounds read high
Outline: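 Readout: growth inhibition relative to vehicle-treated cultures. Compound exposure was carried out in a genetically defined yeast strain deficient in DNA damage repair.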

[6] = NCI Yeast Anticancer Drug Screen. Data for the mec2-1 strain (AID 157); settings: S. cerevisiae mec2-1 strain, active compounds read high
Outline: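 Each compound was tested on mec2-1 yeast, a strain altered in DNA damage repair or cell cycle control. Growth inhibition is reported relative to vehicle.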

[7] = NCI Yeast Anticancer Drug Screen. Data for the rad14 strain (AID 159);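 further: 0% = growth of vehicle-treated control cultures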; settings: S. cerevisiae rad14 strain growth inhibition, active compounds read high
Outline: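 Growth inhibition vs vehicle controls; genetically altered yeast strain (DNA damage repair defect) treated with test compounds.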

[8] = NCI Yeast Anticancer Drug Screen. Data for the sgs1 mgt1 strain (AID 161);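 further: 0% = growth of cultures given vehicle only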; settings: S. cerevisiae sgs1 mgt1 strain, active compounds read high
Outline: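 Inhibition of yeast growth, normalised to vehicle-treated controls, is reported for a strain bearing genetic alterations in DNA damage repair.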

[9] = NCI Yeast Anticancer Drug Screen. Data for the CLN2oe strain (AID 163);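 further: 0% = growth of vehicle-only control cultures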; settings: S. cerevisiae CLN2oe strain, active compounds read high
Outline: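 First, the altered yeast strain was treated with each compound; second, its growth was measured; finally, inhibition was derived by comparison with vehicle controls.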

[10] = NCI Yeast Anticancer Drug Screen. Data for the cln2 rad14 strain (AID 165);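 further: 0% = growth equal to vehicle treated cultures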; settings: S. cerevisiae cln2 rad14 strain, active compounds read high
Outline: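 Test compounds were added to cln2 rad14 yeast cultures; inhibition of growth was then determined by comparison with vehicle treatment.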

[11] = NCI Yeast Anticancer Drug Screen. Data for the bub3 strain (AID 167); settings: S. cerevisiae bub3 mutant strain, active compounds read high
Outline: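 Readout: yeast growth inhibition, expressed relative to vehicle-only wells. The test organism is a mutant strain from a panel with lesions in DNA repair or checkpoint genes.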

[12] = NCI Yeast Anticancer Drug Screen. Data for the wt2 strain (AID 169);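 further: 0% = growth of vehicle-treated yeast cultures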; settings: S. cerevisiae wt2 strain growth inhibition, active compounds read high
Outline: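 The panel's yeast strains carry defined changes in DNA repair or cell cycle genes. Each strain is grown with compound, and growth loss is scored relative to vehicle.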

[13] = NCI Yeast Anticancer Drug Screen. Data for the sgs1 strain (AID 173);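 further: 0% = growth of vehicle-only control cultures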; settings: S. cerevisiae sgs1 mutant, active compounds read high
Outline: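 Vehicle-treated cultures served as reference for growth inhibition of a yeast strain altered in DNA damage repair or cell cycle control after compound exposure.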

[14] = NCI Yeast Anticancer Drug Screen. Data for the mlh1 rad18 strain (AID 175); settings: S. cerevisiae mlh1 rad18 strain growth inhibition, active compounds read high
Outline: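 Inhibition values reflect reduced growth of mutant yeast versus vehicle-treated controls following compound exposure; the mutations affect DNA damage repair.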

[15] = NCI Yeast Anticancer Drug Screen. Data for the rad18 strain (AID 177); settings: S. cerevisiae rad18 mutant growth inhibition, active compounds read high
Outline: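 Steps: expose repair-mutant yeast to compound; measure growth; express as inhibition relative to vehicle control.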

[16] = at 5.0 µM (retest, dose inferred, filed as 0.5)
[17] = at 50.0 µM (retest, dose inferred, filed as 5.0)

Measured: growth inhibition

O=P(C(=S)Nc1c(Cl)cccc1Cl)(c1ccccc1)c1ccccc1
inactive: [1]; at 1.2 µM 21% | [1]; at 3.7 µM 24% | [1]; at 11.0 µM 22% | [1]; at 33.0 µM 24% | [2]; at 1.2 µM 31% | [2]; at 3.7 µM 25% | [2]; at 11.0 µM 18% | [2]; at 33.0 µM 24% | [3]; at 1.2 µM 6% | [3]; at 3.7 µM 8% | [3]; at 11.0 µM 24% | [3]; at 33.0 µM 19% | [3]; at 100.0 µM 31% | [4]; at 1.2 µM 11% | [4]; at 3.7 µM -16% | [4]; at 11.0 µM -11% | [4]; at 33.0 µM -1% | [5]; at 1.2 µM 20% | [5]; at 3.7 µM 8% | [5]; at 11.0 µM 14% | [5]; at 33.0 µM 1% | [6]; at 1.2 µM 5% | [6]; at 3.7 µM 9% | [6]; at 11.0 µM 14% | [6]; at 33.0 µM 7% | [7]; at 1.2 µM -13% | [7]; at 3.7 µM -14% | [7]; at 11.0 µM -16% | [7]; at 33.0 µM -18% | [8]; [16] -6% | [9]; at 1.2 µM 8% | [9]; at 3.7 µM 21% | [9]; at 11.0 µM 15% | [9]; at 33.0 µM 16% | [10]; [16] 41% | [11]; at 1.2 µM 0% | [11]; at 3.7 µM 4% | [11]; [16] 21% | [11]; at 11.0 µM 14% | [11]; at 33.0 µM 11% | [12]; at 1.2 µM 21% | [12]; at 3.7 µM 8% | [12]; at 11.0 µM 15% | [12]; at 33.0 µM 35% | [13]; at 1.2 µM 25% | [13]; at 3.7 µM 13% | [13]; at 11.0 µM 3% | [13]; at 33.0 µM 18% | [14]; [16] 60% | [15]; at 1.2 µM -12% | [15]; at 3.7 µM -20% | [15]; at 11.0 µM -22% | [15]; at 33.0 µM -12%
active: [1]; at 100.0 µM 97% | [2]; at 100.0 µM 96% | [4]; at 100.0 µM 95% | [5]; [16] 73% | [5]; [17] 99% | [5]; at 50.0 µM 87.7% | [5]; at 100.0 µM 95% | [6]; [16] 71% | [6]; [17] 99% | [6]; at 50.0 µM 91% | [6]; at 100.0 µM 94% | [7]; at 100.0 µM 94% | [8]; [17] 95% | [8]; at 50.0 µM 88.3% | [9]; at 100.0 µM 95% | [10]; [17] 96% | [10]; at 50.0 µM 89.9% | [11]; [17] 75% | [11]; at 50.0 µM 89% | [11]; at 100.0 µM 97% | [12]; at 100.0 µM 96% | [13]; at 100.0 µM 95% | [14]; [17] 98% | [14]; at 50.0 µM 87.2% | [15]; at 100.0 µM 96%

CCCCCCNCCCNc1c2cc(OC)ccc2nc2cccc([N+](=O)[O-])c12
inactive: [1]; at 1.2 µM 8% | [1]; at 3.7 µM 25% | [2]; at 1.2 µM 1% | [2]; at 3.7 µM 1% | [2]; at 11.0 µM 9% | [2]; at 33.0 µM 59% | [3]; at 1.2 µM 2% | [3]; at 3.7 µM 5% | [3]; at 11.0 µM 20% | [3]; at 33.0 µM 60% | [4]; at 1.2 µM 0% | [4]; at 3.7 µM 0% | [4]; at 11.0 µM 10% | [5]; at 1.2 µM 5% | [5]; at 3.7 µM 15% | [5]; [16] 35% | [5]; at 11.0 µM 66% | [6]; at 1.2 µM -1% | [6]; at 3.7 µM 4% | [6]; [16] 9% | [7]; at 1.2 µM 7% | [7]; at 3.7 µM 55% | [9]; at 1.2 µM -8% | [9]; at 3.7 µM -13% | [9]; at 11.0 µM -9% | [9]; at 33.0 µM 53% | [11]; at 1.2 µM -6% | [11]; at 3.7 µM -13% | [11]; [16] -3% | [11]; at 11.0 µM -18% | [11]; at 33.0 µM 34% | [12]; at 1.2 µM 0% | [12]; at 3.7 µM 0% | [12]; at 11.0 µM 12% | [13]; at 1.2 µM 21% | [13]; at 3.7 µM 65%
active: [1]; at 11.0 µM 73% | [1]; at 33.0 µM 93% | [1]; at 100.0 µM 97% | [2]; at 100.0 µM 96% | [3]; at 100.0 µM 92% | [4]; at 33.0 µM 81% | [4]; at 100.0 µM 98% | [5]; at 33.0 µM 92% | [5]; [17] 97% | [5]; at 50.0 µM 94.6% | [5]; at 100.0 µM 96% | [6]; at 11.0 µM 73% | [6]; at 33.0 µM 94% | [6]; [17] 98% | [6]; at 50.0 µM 96.4% | [6]; at 100.0 µM 99% | [7]; at 11.0 µM 96% | [7]; at 33.0 µM 99% | [7]; at 100.0 µM 99% | [8]; [16] 88% | [8]; [17] 97% | [8]; at 50.0 µM 95.7% | [9]; at 100.0 µM 96% | [10]; [16] 77% | [10]; [17] 99% | [10]; at 50.0 µM 98.8% | [11]; [17] 96% | [11]; at 50.0 µM 92.7% | [11]; at 100.0 µM 95% | [12]; at 33.0 µM 81% | [12]; at 100.0 µM 98% | [13]; at 11.0 µM 88% | [13]; at 33.0 µM 95% | [13]; at 100.0 µM 98% | [14]; [16] 73% | [14]; [17] 97% | [14]; at 50.0 µM 97.2% | [15]; at 1.2 µM 89% | [15]; at 3.7 µM 93% | [15]; at 11.0 µM 93% | [15]; at 33.0 µM 95% | [15]; at 100.0 µM 98%
